Bioassay records deposited in PubChem BioAssay by several laboratories.
BoNT-F LC inh = BoNT/F light chain protease inhibitors, primary screen, biochemical, flow cytometry, MLPCN library; Botulinum neurotoxin type F light chain protease (Clostridium botulinum); Multiplex microsphere protease cleavage assay; inhibition, % at 10 µM; 360,000 tested, 0.22% active; in the data active = inhibition above about 35%, passing the limit was not always enough; inconclusive = no clear call, values can overlap the other calls; note: plate controls were buffer without enzyme for full effect and enzyme alone for no effect
Anthrax LF inh2 = Bacillus anthracis LF protease inhibitors, primary screen, biochemical, multiplex microsphere, MLPCN library | multiplex microsphere protease cleavage assay | inhibition, % at 10 µM | 360,000 tested, 0.12% active; in the data active = inhibition above about 30%; inconclusive = no clear call, values can overlap the other calls; note: plate controls were buffer without enzyme for full effect and enzyme alone for no effect
BoNT A protease = BoNT/A light chain protease inhibitors, primary screen, biochemical, flow cytometry, MLPCN library; AID 588499, 2011; inhibition, % at 10 µM; Botulinum neurotoxin type A light chain protease (Clostridium botulinum A str. ATCC 3502); 360,000 tested, 0.17% active; multiplex microsphere protease substrate cleavage; in the data active = inhibition above about 30%; inconclusive = no clear call, values can overlap the other calls; note: plate controls were buffer without enzyme for full effect and enzyme alone for no effect
Autofluor counter = counter-screen for toxin protease inhibitors: compound fluorescence. compound autofluorescence counterscreen, microsphere flow cytometry; hits give high values. fluorescence intensity (concentration not given with the values). AID 624483. 360,000 tested, 3.1% active; in the data active = fluorescence intensity above about 16000; inconclusive = no clear call, values can overlap the other calls
MazF activator = activators of E. coli MazEF toxin-antitoxin RNase, primary screen, biochemical, fluorescence, uHTS; Endoribonuclease toxin MazF (Escherichia coli (strain K12)), P0AE70; FAM/BHQ RNA-DNA oligo cleavage fluorescence, 5 h; activation, % at 20 µM; 350,000 tested, 0.32% active; AID 504720, 2011; in the data active = activation above about 50%
PfHsp40 yeast = rescue of yeast from PfHsp40 toxicity, primary screen, S. cerevisiae, ATP luminescence; growth rescue, % at 12.5 µM; S. cerevisiae expressing PfHsp40, growth rescue; 340,000 tested, 0.68% active; in the data active = growth rescue above about 28%, passing the limit was not always enough; inconclusive = no clear call, values can overlap the other calls;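 note: yeast W303a lacking pdr1 and pdr3 grown in galactose medium; growth measured after three days at 30 °C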
BoNT-A LC CP2 = BoNT/A light chain protease inhibitors, confirmation, biochemical, flow cytometry, cherry pick 2. shares compounds with BoNT A protease. multiplex microsphere protease cleavage assay. inhibition, % at 10 µM. 150 tested, 10% active; in the data active = inhibition above about 24%
Anthrax LF CP2 = Bacillus anthracis LF protease inhibitors, confirmation, biochemical, multiplex microsphere; 150 tested, 7% active; inhibition, % at 10 µM; shares compounds with BoNT A protease; AID 602327, 2012; multiplex microsphere protease cleavage assay
BoNT-F LC CP2 = BoNT/F light chain protease inhibitors, confirmation, biochemical, flow cytometry, cherry pick 2. 150 tested, 7% active. multiplex microsphere protease cleavage assay. shares compounds with BoNT A protease. inhibition, % at 10 µM
* = called active by the depositor; ? = inconclusive; · = not tested or not shown. Compounds with a hit are over-represented: about 4.3% of the library has one in this group of screens. Cut-off read from the data, not from the text of the source, unless noted: active = inhibition above about 25%; inactive = the rest.

SMILES	BoNT-F LC inh	Anthrax LF inh2	BoNT A protease	Autofluor counter	MazF activator	PfHsp40 yeast	BoNT-A LC CP2	Anthrax LF CP2	BoNT-F LC CP2
O=C(CSc1ccccc1)N1CCc2ccccc21	-5	-2	0	2916	10	-1	·	·	·
O=Cc1sc(Nc2ccccc2)nc1Cl	-10	6	-1	4633	-5	-1	·	·	·
Cn1ccc2c(-c3ccc4c(c3)OCCO4)cc3c(c21)C1CCC3C1 (stereo unspecified)	-30	-14	11	3482	·	·	5	-5	-24
COc1ccc(C(CNC(=O)C(CCSC)NC(=O)c2ccccc2Cl)N2CCCC2)cc1 (stereo unspecified)	43*	7	-15	15232	-1	0	-5	1	14
Cc1ccc(C(C)NC(=O)c2ccncc2)cc1C (stereo unspecified)	1	-4	1	5880	4	0	·	·	·
CC1=C(C(=O)OC2CCCC2)C(c2coc3ccc(C)cc3c2=O)C2=C(CCCC2=O)N1 (stereo unspecified)	-2	-6	0	4526	3	0	·	·	·
COC(=O)c1c(C(=O)OC)c2c(-c3ccccc3)cc3cccc1n32	19	37*	37*	4190	-10	·	8	3	-6
CC(C)c1c(O)nc(SCCC(=O)O)[nH]c1=O	3	3	-1	10568	8	-1	·	·	·
COc1ccc(C)cc1NC(=O)CC(O)(C(F)(F)F)C(F)(F)F	0	0	1	?	6	-1	·	·	·
